Measurements reported in the supplement of paper PMC6555819.

Columns and labels:
Assay in all cases: PBM binding z-score (relative to random genomic background probes); higher = stronger binding; sequences stand for … in GC…GCGATTGACAGCGTAGAATGAAGG
[1] = system: FXR:RXRa (NR concentration 270 nM, RXRa partner concentration 90 nM)
How it was run: (§1)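 Ligand-free nuclear receptor dimers were applied to custom Agilent 4×180K protein-binding microarrays whose double-stranded probes carried direct-repeat seeds, single-nucleotide variants, half-site ablations and random human genomic background sequences in 34-nt variable regions. Incubation lasted 1 h. Binding z-scores were computed against the random background probes from regression-normalized fluorescence.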

[2] = system: LXRa:RXRa (NR concentration 270 nM, RXRa partner concentration 90 nM)
How it was run: as §1

[3] = system: LXRa homodimer (NR concentration 270 nM)
How it was run: as §1

[4] = system: LXRb:RXRa (NR concentration 270 nM, RXRa partner concentration 90 nM)
How it was run: as §1

[5] = system: LXRb homodimer (NR concentration 270 nM)
How it was run: as §1

[6] = system: PPARa:RXRa (NR concentration 270 nM, RXRa partner concentration 90 nM)
How it was run: as §1

[7] = system: PPARg:RXRa (NR concentration 180 nM, RXRa partner concentration 90 nM)
How it was run: as §1

[8] = system: PPARg:RXRa 270nM:90nM, anti-RXR (NR concentration 270 nM, RXRa partner concentration 90 nM)
How it was run: as §1

[9] = system: PPARg:RXRa 30nM:10nM, anti-RXR (NR concentration 30 nM, RXRa partner concentration 10 nM)
How it was run: as §1

[10] = system: PPARg:RXRa 90nM:30nM, anti-RXR (NR concentration 90 nM, RXRa partner concentration 30 nM)
How it was run: as §1

Sequence | PBM binding z-score [1] | PBM binding z-score [2] | PBM binding z-score [3] | PBM binding z-score [4] | PBM binding z-score [5] | PBM binding z-score [6] | PBM binding z-score [7] | PBM binding z-score [8] | PBM binding z-score [9] | PBM binding z-score [10]
TAGCCTAGCTCATGGGCCAGTATACCACGCGAAC | -0.822 | -0.837 | -0.369 | -0.9 | -0.798 | -0.776 | 0.282 | -0.783 | -0.762 | -1.03
CGTCCAAGGGCAGAGAGGTCAGTGAATGCCGAGT | 1.75 | 1.84 | 0.628 | 1.59 | -0.506 | 2.5 | 0.642 | 1.19 | -0.361 | 0.293
CCTATTGGTTGACCATAAGGGCAACCGAAGCTCG | 0.484 | -0.0111 | -0.255 | 0.153 | -0.527 | 0.421 | 0.215 | 0.235 | -0.263 | -0.214
CCGACTGGGGCAAGGGTACCATAACGCACAGCCA | -0.555 | -0.391 | -0.264 | -0.192 | -1.39 | 1.5 | 4.24 | 4.92 | 2.6 | 4.6
CAAACTAGGTCACGAAAGGTCTAAGTCGAATGAC | 4.46 | 4.6 | 0.351 | 3.17 | 0.461 | 5.52 | 9.08 | 7.4 | 5.87 | 7.6
TCGAGTAGTTTAGTCGGGGCATTCAGCCAACATA | -0.125 | -0.295 | -0.441 | 0.256 | -0.38 | 0.346 | -0.694 | 0.0847 | 0.837 | 0.633
AGATCGAGGGCAATGAGTTGATAGCACGGGTGGC | 0.45 | 0.121 | -0.246 | -0.143 | -0.369 | 1.14 | 1.16 | 0.568 | 0.0147 | 0.283
ATCTCTAGGTAAAAGTTCACTGAATCCCGAGGAT | 1.74 | 2.79 | 2.51 | 1.79 | 1.07 | 4.85 | 8.64 | 8.64 | 7.7 | 9.26
CCTGCTAGGTCAATGGTCAGCAAAAGCAGCTCGC | 2.97 | 2.15 | 0.13 | 1.33 | -0.077 | 3.32 | 4.8 | 5.15 | 2.5 | 4.66
ATACCAAGGTGATCGTGAGGTCGTTGGTACTAAC | 1.53 | 1.48 | 0.698 | 0.769 | 0.221 | 1.51 | 0.281 | 0.597 | -0.201 | 0.338
CGAGCTAGGTCATTGACAGGACAGTGAATAGTAA | 5.01 | 3.11 | 0.348 | 2 | -0.314 | 3.33 | 2.12 | 2.15 | 0.406 | 1.34
TCATATAGGTAAAGGTGACAGTCGAACGATATGA | 0.847 | 1.04 | 0.0349 | 0.847 | -0.211 | 2.88 | 3.72 | 4.32 | 4.16 | 4.4
CCGACTGGGGCAAAAGTTACCATACTCAGTACGA | -0.402 | -0.339 | -0.126 | -0.0156 | -0.764 | 2.49 | 5.28 | 6.09 | 4.45 | 6.52
ACTATTAGTTGAGGCGAGGGCAACCGATAGGTTG | 0.489 | 0.289 | 0.0582 | 0.0711 | 0.108 | 0.378 | 0.389 | 0.0046 | 0.138 | -0.0218
CCGACTGGGGCATAAGGTTTCCATAAGCCAGCCC | 0.03 | -0.0633 | -0.565 | -0.536 | -1.41 | 0.26 | 1.11 | 1.75 | -0.0792 | 1.44
CCTTACGGGTCACTCCAGGATATAGCATCGGAGT | 4.88 | 5.8 | 0.346 | 2.94 | 0.014 | 4.08 | 3.39 | 3.49 | 1.08 | 2.48
ACTTACGGGTCAACCAGGTTATAGCACGCGTATA | 7.15 | 5.03 | 0.836 | 4.26 | 0.9 | 5.69 | 6 | 5.69 | 3.07 | 4.26
ATATGTAGGTTAAGGGTGATTCAGGTTGGTTCGC | 0.984 | 1.63 | 0.808 | 1.73 | 0.807 | 4.98 | 9.36 | 8.2 | 8.53 | 9.45
CGAACTAGGACAAGGACAGTGAATCTCCGCACGC | 0.182 | -0.241 | -0.152 | -0.655 | -0.538 | 0.455 | 1.22 | 0.612 | -0.234 | 0.216
TCTCGTAGGACACGAAGGTCAGAGCTTTCCAGAG | 0.999 | 0.907 | 0.334 | 1.08 | -0.838 | 1.85 | 0.478 | 1.91 | 2.61 | 2.45
CGAACTAGGTCATCCAGGACTGTGAATACATTGA | 4.52 | 2.4 | 0.426 | 2.06 | 0.107 | 4.84 | 7.64 | 6.38 | 4.23 | 5.82
TCTAGGAGGCCAGAGGGTCACTCAAGAGGTACGG | 1.5 | 0.891 | -0.426 | 0.559 | -1.15 | 2.65 | 1.87 | 3.02 | 2.76 | 2.99
CCTTGCAGGCCAATCTGGGTCACTCAAGGCTTGA | 0.555 | 1.37 | -0.554 | 1.1 | -0.539 | 3.31 | 2.29 | 2.35 | -0.0639 | 1.2
